# Source: PubChem (National Center for Advancing Translational Sciences (NCATS))
# ELG1 genotoxic: qHTS screen for small molecules that induce genotoxicity in human embryonic kidney (HEK293T) cells expressing luciferase-tagged ELG1; HEK293T ELG1-luciferase reporter, luminescence, 16 h; Potency, µM (top dose mostly 46 µM), inactives show at the highest dose activity change, positive = activation, most hits filed as activators; 330,000 compounds, 1.3% hits; AID 504466, 2011; note: % of control where 0% means no effect; nearly all actives have a fitted effect of over 60% in size
#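 Luminescence read-out: rising ELG1-luciferase signal, reflecting elevated ELG1 protein under genetic stress, flags genotoxic compounds. Cells were treated for 16 hr at 37 °C before ONE-Glo detection.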
# Rab9 prom act: qHTS Assay for Rab9 Promoter Activators; Huh7 Rab9 promoter-luciferase reporter, luminescence, 24 h; Potency, µM (highest dose often 9.22 µM), for the others: at the highest dose activation, negative = inhibition, usual class: activators; 320,000 compounds, 2.8% hits; AID 485297, 2010; note: % of control where 0% means no effect; nearly all actives have a fitted effect of over 60% in size
#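 Promoter activation is measured as luciferase luminescence in Huh7 cells stably transfected with a Rab9 promoter–luciferase construct, following 24 h compound exposure at 37 °C and 10 min reagent incubation at ambient temperature.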
# FLuc counter: qHTS profiling assay for firefly luciferase inhibitor/activator using purifed enzyme and Km concentrations of substrates (counterscreen for miR-21 project); Luciferin 4-monooxygenase (Photinus pyralis), P08659; 360,000 compounds, 6.9% hits; purified FLuc, Km substrates, luminescence inhibition; Potency, µM (doses to about 57.5 µM), without a hit: top-dose activity change, negative = inhibition, usual class: inhibitors;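 note: plate controls were vehicle for no effect and reference inhibitor for full effect; nearly all actives have a fitted effect of over 55% in size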
# Target sequence (P08659 whole entry, looked up): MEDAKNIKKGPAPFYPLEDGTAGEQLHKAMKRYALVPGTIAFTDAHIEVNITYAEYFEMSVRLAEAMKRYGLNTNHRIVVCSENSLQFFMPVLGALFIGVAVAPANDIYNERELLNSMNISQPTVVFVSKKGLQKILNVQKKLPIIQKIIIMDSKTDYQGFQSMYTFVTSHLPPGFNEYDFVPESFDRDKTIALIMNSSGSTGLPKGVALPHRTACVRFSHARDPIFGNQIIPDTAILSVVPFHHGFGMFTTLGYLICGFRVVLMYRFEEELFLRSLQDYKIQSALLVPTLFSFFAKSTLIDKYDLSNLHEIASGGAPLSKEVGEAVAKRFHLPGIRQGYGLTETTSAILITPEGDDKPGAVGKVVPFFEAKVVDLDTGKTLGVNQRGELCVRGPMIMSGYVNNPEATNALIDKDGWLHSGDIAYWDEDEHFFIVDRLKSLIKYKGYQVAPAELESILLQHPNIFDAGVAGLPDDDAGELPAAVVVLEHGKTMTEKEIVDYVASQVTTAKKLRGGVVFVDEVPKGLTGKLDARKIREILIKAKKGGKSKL
#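 Purified P. pyralis luciferase, 10 nM final, with Km-level 10 uM D-luciferin and 10 uM ATP in 50 mM Tris acetate pH 7.5, 10 mM Mg acetate, 0.01% Tween-20, 0.05% BSA; 6-point qHTS titration about 60 µM downward; luminescence read.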
# NPC1 promoter act: qHTS Assay for NPC1 Promoter Activators; AID 485313, 2010; 320,000 compounds, 2.4% hits; Huh7 NPC1 promoter luciferase reporter, 24 h; Potency, µM (series often up to 9.22 µM), for inactives: at the highest dose activation, usual class: activators; note: % of control where 0% means no effect; nearly all actives have a fitted effect of over 60% in size
#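 Huh7 cells stably carrying NPC1 promoter–luciferase, plated in Opti-MEM with 10% FBS for 2 h, were exposed to compound in DMSO for 24 h at 37 °C; luciferase reagent was added for 10 min and luminescence read.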
# Luc counter: Counterscreen for Luciferase (Kinase-Glo TM) Inhibition | Luciferin 4-monooxygenase (Photuris pensylvanica), Q27757 | Kinase-Glo luciferase, ATP luminescence, 8 min | Potency, µM (titrated, usually from 38.3 µM), for the others: at the highest dose activity change, negative = inhibition, actives largely listed as inhibitors | 200,000 compounds, 0.28% hits | AID 1379, 2008; note: % is set by controls: 0 for no effect and ±100 for the full control effect; nearly all actives have a fitted effect of over 60% in size
#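 Recombinant Kinase-Glo luciferase, 10 uM ATP (linear range), luciferin; imidazole pH 7.2 / KCl / MgCl2 / Tween / BSA buffer; 8 min RT; luminescence.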
# SMN2 splice up: qHTS Assay for Enhancers of SMN2 Splice Variant Expression | HEK293 SMN2-luciferase splicing reporter, luminescence, 30-36 h | Potency, µM (titrated, usually from 46.1 µM), for inactives: at the highest dose activity change, positive = activation, most hits filed as activators | 210,000 compounds, 2.8% hits | AID 1458, 2008; note: % of control where 0% means no effect; nearly all actives have a fitted effect of over 55% in size
#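 qHTS luciferase splicing reporter: luminescence rises when SMN2 exon 7 is included in transfected HEK293 cells. Compound exposure lasted 30-36 h at 37C, with 4.5 mM final sodium butyrate as control, followed by a ONE-Glo read.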
# The depositor's hits bear a star; ? = inconclusive; . = no result shown; ! = repeats disagree; [ ] = another dose, or the depositor's remark. The list is not random: actives were taken first. Their share in the collection is about 7.3%. Calls come from the whole dose curve; as a rule, active = well fitted curve in the direction sought with a large enough effect; inconclusive = small, poorly fitted or top-dose-only effect, or another doubt; inactive = no such curve, though single readings can be large; an effect the other way counts as inactive or inconclusive. Potency is the fitted concentration of half-maximal effect.
SMILES,ELG1 genotoxic,Rab9 prom act,FLuc counter,NPC1 promoter act,Luc counter,SMN2 splice up
CC(=O)c1ccc(OCc2cc(C(=O)N3CC[C@@H]4CCCC[C@H]4C3)no2)cc1,?,2µM*,9.5µM*,2.5µM*,.,.
COc1ccccc1/C=C1\SC(N2CCC(C)CC2)=NC1=O,?,5%,12µM*,-29%,.,.
Cc1ccccc1C(=O)Nc1ccc(C(=O)OCc2cc(=O)n3c4c(sc3n2)CCCC4)cc1,.,.,5%,.,.,.
CNC(=O)CCc1nc(-c2ccc(C(C)(C)C)cc2)no1,15%,13%,4.8µM*,?,-3%,-17%
Cc1nc(NC2CCCCC2)c2nc(-c3ccccc3)n(CC3CCN(C)CC3)c2n1,.,.,.,.,1%,0%
CC(C)CC(=O)Nc1cccc(-c2nc3ccccc3o2)c1,-2%,5%,-16%,-2%,.,.
O=C(CN1C(=O)NC2(CCCCCC2)C1=O)c1ccc(F)cc1,16%,1%,-3%,0%,.,.
Cc1nc2nc(CSc3ccc(Cl)cc3)cc(=O)n2[nH]1,-1%,-3%,?,0%,0%,16%
CCOc1ccc(C(=O)Nc2ccc(Cl)cn2)cc1Cl,?,2.5µM*,4.8µM*,2.5µM*,1%,?
CCOC(=O)C1CCCN(C(=O)c2cc(-c3ccc(F)cc3)nc3ccccc23)C1 (stereo not given),-9%,-5%,15µM*,-2%,2%,24%
Cc1occc1C(=O)N/N=C/c1ccc(OCc2ccccc2)cc1,?,2.8µM*,?,?,.,.
CC(C)(C)N1C(=O)c2ccc(C(=O)Nc3ccc(O)cc3)cc2C1=O,13%,?,13µM*,?,.,.
CC(Sc1nnc(-c2ccccc2Br)o1)C(=O)N1CCOCC1 (stereo not given),7%,9%,-13%,4%,.,.
Cc1[nH]n(-c2ccc([N+](=O)[O-])cc2)c(=O)c1C=NCCN1CCN(C(=O)C(C)C)CC1,-4%,-2%,-3%,-3%,10µM*,-36%
CCOCCc1nn2c(=O)cc(COC(=O)c3ccc(NC(=O)c4cccs4)cc3)nc2s1,.,.,2%,.,.,.
CC(=O)Nc1ccc2nc3ccccc3nc2c1,21µM*,4µM*,19µM*,2.8µM*,.,.
CCCCn1c(O)c(/C=C/C=C/C=Nc2ccccc2)sc1=S,5%,1%,11µM*,-13%,8.9µM*,-57%
CC(=O)Nc1ccc(C(=O)Nc2cccc(-c3cnc4ccccc4n3)c2)cc1,17%,1%,0%,-16%,-2%,-21%
CCOc1ccccc1NS(=O)(=O)c1c(-c2ccc(C)cc2)csc1C(=O)OC,.,.,7%,.,.,.
CN(C(=O)/C=C/c1ccco1)c1ccccc1C(=O)O,0%,-9%,-6%,-3%,.,.
COc1cccc([C@@H]2Oc3ccc(Br)cc3C[C@H]2O)c1,.,.,.,.,1%,1%
COc1ccc(-c2cc3ccc(OCc4nn[nH]n4)cc3oc2=O)cc1OC,2%,-7%,15µM*,-1%,-12%,15%
Cc1ccc(C(=O)NC(=S)Nc2ccc3c(c2)OCCO3)c(C)c1,?,?,9.5µM*,?,0%,15%
Clc1ccc(N2CCN(c3ncnc4c3cnn4-c3ccccc3)CC2)cc1Cl,.,.,-2%,.,.,.
O=C(Cn1ccn(-c2ccc(F)cc2)c(=O)c1=O)NCCc1ccccc1,.,.,-5%,.,.,.
SMILES,ELG1 genotoxic,Rab9 prom act,FLuc counter,NPC1 promoter act,Luc counter,SMN2 splice up
COc1cc(/C=N/OCC(=O)Nc2cc(C)cc(C)c2)ccc1OCc1ccc(Cl)cc1,?,3.2µM*,9.5µM*,?,-1%,11µM*
Cc1ccc(NC(=O)c2cnccn2)cc1,?,3.2µM*,?,2.5µM*,-19%,6.3µM*
CCOC(=O)c1cccc(NC(=O)Cn2c(=O)c3cccn3c3ccccc32)c1,.,.,-9%,.,.,.
Cc1ccc(S(=O)(=O)Nc2cc3c(cc2N2CCOCC2)n(C)c(=O)n3C)c(C)c1,.,.,-2%,.,.,-1%
Cc1ccc2cc(CN(Cc3ccco3)S(=O)(=O)c3c(C)ccc4nsnc34)c(=O)[nH]c2c1,-14%,-2%,-13%,1%,16%,35µM*
Cc1ccc(-n2c(=O)c3c(cnn3C)n(CC(=O)Nc3cc(C)ccc3C)c2=O)cc1,.,.,-1%,.,.,2%
Cc1ccc(C)c(-n2[nH]c3c4c(ccc3c2=O)C(=O)c2ccccc2C4=O)c1,-7%,7%,15µM*,1%,-7%,-21%
COc1ccc(N2CCN(c3ccc(-c4nc(-c5ccccc5)no4)cc3[N+](=O)[O-])CC2)cc1,.,.,-12%,.,.,.
Cc1ccc(-c2cc(-c3ccccc3[N+](=O)[O-])[nH]n2)c(O)c1,?,3.5µM*,?,?,4%,18µM*
c1cncc(-c2nc3ccccc3s2)c1,?,?,21µM*,?,.,.
CCOc1ccc(-c2cc3nc(C4CCN(C(=O)OC(C)(C)C)CC4)c(C(=O)Nc4ccc(C)cc4C)cn3n2)cc1,.,.,-15%,.,.,-11%
COC(=O)C1=C(C(=O)OC)[C@@H]2Nc3ccccc3[C@@]23C[C@@H](C(=O)OC)N(S(=O)(=O)c2ccc(OC)cc2)C3=N1,.,.,.,.,-6%[7.66 µM],15%[9.22 µM]
CN(C(=O)c1ccc2c(Cl)c3c(nc2c1)CCC3)c1ccccc1F,.,.,?,.,.,-5%
O=C1N=c2ccccc2=C1c1sc(NS(=O)(=O)c2ccccc2)nc1O,-1%,2%,?,2%,-1%,-7%
O=C(NC1CC1)c1ccc(Cn2c(SCc3ccc(F)cc3)nc3cccnc32)cc1,.,.,1.7µM*,.,.,.
Cc1ccc(NC(=O)c2nnn(Cc3cccc(C(F)(F)F)c3)c2N)c(C)c1,.,.,-1%,.,.,-18%
CCN(CC)CCN1C(=O)c2ccccc2NC1c1ccc(N(C)C)cc1 (stereo not given),1%,9%,24µM*,3%,-2%,-3%
O=C(O)CCC(=O)Nc1ccc2ccccc2c1,.,.,.,.,-7%[7.66 µM],-19%[9.22 µM]
Cc1cccc(-c2noc(CSc3ccccc3)n2)c1,?,3.5µM*,9.5µM*,2.5µM*,0%,?
COc1ccc(-c2[nH]ncc2/C=N/NC(=O)c2cccc([N+](=O)[O-])c2)cc1OC,-1%,-9%,-5%,-7%,-2%,.
